PubChem BioAssay (NCATS)
Results filed as inconclusive are left out. Active and inactive are the calls of the source. Calls follow the shape of the dose curve; as a rule, active = well fitted curve in the direction sought with a large enough effect; inconclusive = small, poorly fitted or top-dose-only effect, or another doubt; inactive = no such curve, though single readings can be large; an effect the other way counts as inactive or inconclusive.

Experiment: Cell Proliferation Assay against the HBL1 Cell Line (AID 651646);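 also: cells exposed to compound for 48 h before reading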
Details: HBL1 DLBCL cells; at 46.1 µM (top of the series) unless noted
Outline: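 500 log-phase HBL1 cells per well in phenol red-free RPMI with 5% FBS were treated with compounds for 48 h at 37 °C, 5% CO2. Viability was read by CellTiter-Glo luminescence, normalized to DMSO (100%) and 9.2 uM bortezomib final (0%).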

Compound	viability, percent of control
OC(CN1CCC(Cc2ccc(F)cc2)CC1)c1ccc(Cl)cc1 (stereo unspecified)	66.4%
CC(C)C[C@H](NC(=O)[C@@H](O)[C@H](N)Cc1ccccc1)C(=O)O	106%
C[C@]12CCC(=O)C=C1CC[C@@H]1[C@@H]2[C@@H](O)C[C@@]2(C)[C@H]1CC[C@]2(O)C(=O)CO	39.1%
O=C(Nc1nc2ccccc2n1CCN1CCOCC1)c1cccc([N+](=O)[O-])c1	89.4%
Cc1oncc1C(=O)Nc1ccc(C(F)(F)F)cc1	84%
CC(C)(Sc1ccc(CCN(CCCCC2CCCCC2)C(=O)NC2CCCCC2)cc1)C(=O)O	13.8%

Experiment: Cell Proliferation Assay against the TMD8 Cell Line (Caspase readout at 16 hrs) (AID 651712)
Details: TMD8 lymphoma cells, caspase activation luminescence; series mostly up to 46.1 µM; caspase activation: at the top concentration
Outline: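 TMD8 cells (500/well) in phenol-red-free RPMI with glutamine, 5% FBS, were exposed to compounds for 16 h at 37 °C. Caspase 3/7 activation was read by Caspase-Glo luminescence; percent activity normalised to DMSO (0%) and 9.2 uM bortezomib final (100%).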

Compound	caspase activation
OC(CN1CCC(Cc2ccc(F)cc2)CC1)c1ccc(Cl)cc1 (stereo unspecified)	12.8% (inactive)
CC(C)C[C@H](NC(=O)[C@@H](O)[C@H](N)Cc1ccccc1)C(=O)O	1.05% (inactive)
C[C@]12CCC(=O)C=C1CC[C@@H]1[C@@H]2[C@@H](O)C[C@@]2(C)[C@H]1CC[C@]2(O)C(=O)CO	13.8% (inactive)
Cc1oncc1C(=O)Nc1ccc(C(F)(F)F)cc1	-10.3% (inactive)
CC(C)(Sc1ccc(CCN(CCCCC2CCCCC2)C(=O)NC2CCCCC2)cc1)C(=O)O	16.2% (inactive)

Experiment: Cell Proliferation Assay against the TMD8 Cell Line (Caspase readout at 8 hrs) (AID 651713);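 also: 0% = DMSO and 100% = 9.2 µM bortezomib caspase signal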
Details: TMD8 lymphoma cells, caspase activation luminescence; series mostly up to 46.1 µM; caspase activation: at the top concentration
Outline: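 Seed log-phase TMD8 cells, add compound by pin tool, incubate 8 h at 37C under 5% CO2, equilibrate to room temperature, add Caspase-Glo, wait 15 min, read luminescence; percent activity uses DMSO and 9.2 uM bortezomib controls.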

Compound	caspase activation
OC(CN1CCC(Cc2ccc(F)cc2)CC1)c1ccc(Cl)cc1 (stereo unspecified)	-19.5% (inactive)
CC(C)C[C@H](NC(=O)[C@@H](O)[C@H](N)Cc1ccccc1)C(=O)O	8.67% (inactive)
C[C@]12CCC(=O)C=C1CC[C@@H]1[C@@H]2[C@@H](O)C[C@@]2(C)[C@H]1CC[C@]2(O)C(=O)CO	-35.2% (inactive)
Cc1oncc1C(=O)Nc1ccc(C(F)(F)F)cc1	-50.5% (inactive)
CC(C)(Sc1ccc(CCN(CCCCC2CCCCC2)C(=O)NC2CCCCC2)cc1)C(=O)O	8.02% (inactive)
